# Reference: PubChem BioAssay
# Calls of active or inactive are those of the source.
# What was measured:
# [1] = optical density shifts of acrAB sulA E. coli – strain DRC41, OD650, 48 h, E. coli filamentation inducer project, primary screen (AID 1152); conditions: higher = more signal, called active from +8 up or from −8 down;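 note: E. coli MC1000 strain DRC41 lacking acrAB efflux pump and sulA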
# [2] = probe aLefty1 binding on compound microarray – biochemical, small-molecule microarray, 635/667 nm fluorescence, primary screen (AID 1153); conditions: higher = more signal;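 note: score merges spot fluorescence with signal-to-noise ratio from the scanned slide images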
# [3] = plasmodial surface anion channel blockers, osmotic lysis – cell-based, P. falciparum Indochina, OD700, 1 h, primary screen (AID 1154); conditions: P. falciparum Indochina infected RBC osmotic lysis, higher = more signal, called active from +8 up or from −8 down
# [4] = plasmodial surface anion channel blockers, osmotic lysis – cell-based, P. falciparum Indochina, OD700, 2 h, primary screen (AID 1155);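 note: lysis reports solute entry through the parasite surface anion channel PSAC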; conditions: P. falciparum Indochina infected erythrocytes, higher = more signal, called active from +8 up or from −8 down
# [5] = changes in parasitized red cell lysis, either direction – P. falciparum Indochina, OD700, 3 h, PSAC antagonist project, primary screen (AID 1156); conditions: P. falciparum-infected erythrocytes, osmotic lysis, higher = more signal, called active from +8 up or from −8 down
# [6] = plasmodial surface anion channel blockers, osmotic lysis – cell-based, P. falciparum Indochina, OD700, 18 h, primary screen (AID 1157); conditions: P. falciparum Indochina infected erythrocytes, osmotic lysis OD700, 18 h; higher = more signal, called active from +8 up or from −8 down
# [7] = S6 kinase pathway phospho-S6 level changes – cell-based, A549, cytoblot, luminescence, serum-stimulated, primary screen (AID 1158); conditions: 5 h, higher = more signal;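 note: serum-stimulated A549 lung adenocarcinoma cells; signal is phosphorylated S6 detected by cytoblot immunostaining with HRP secondary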
# [8] = target: NADPH oxidase 2 (Homo sapiens) (UniProt P04839); test: compounds shifting NOX2 Amplex Red fluorescence – cell-based, HEK293-NOX2, PMA-stimulated, NOX inhibitor project, primary screen (AID 1159); conditions: 45 min, higher = more signal, called active from +8 up or from −8 down; note: test concentration not given here
# [9] = target: NADPH oxidase 4 (Homo sapiens) (UniProt Q9NPH5); test: compounds shifting NOX4 Amplex Red fluorescence – cell-based, HEK293-NOX4, tetracycline-induced, NOX inhibitor project, primary screen (AID 1160); conditions: HEK293-NOX4, Amplex Red H2O2 fluorescence, 45 min; higher = more signal, called active from +8 up or from −8 down
# [10] = target: NADPH oxidase 5 (Homo sapiens) (UniProt Q96PH1); test: compounds shifting NOX5 Amplex Red fluorescence – cell-based, HEK293-NOX5, NOX inhibitor project, primary screen (AID 1161); conditions: HEK293-NOX5, ionomycin, 45 min, higher = more signal
# [11] = compound effects on lung adenocarcinoma cell viability – A549, calcein-AM fluorescence, 48 h, basal, profiling panel (AID 1162); conditions: higher = more signal; note: test concentration not given here
# [12] = compound effects on differentiated 3T3-L1 adipocyte viability – cell-based, 3T3-L1 adipocytes, calcein-AM fluorescence, 48 h, basal, profiling panel (AID 1163); conditions: 3T3-L1 adipocytes viability, higher = more signal; note: test concentration not given here
# [13] = compound effects on hepatocellular carcinoma cell viability – HepG2, calcein-AM fluorescence, 48 h, basal, profiling panel (AID 1164); conditions: higher = more signal; note: test concentration not given here
# [14] = compound effects on multiple myeloma cell viability – MM1S, calcein-AM fluorescence, 48 h, basal, profiling panel (AID 1165); conditions: higher = more signal; note: test concentration not given here
# [15] = calcein-AM signal in unstimulated myeloma cells – cell-based, calcein-AM fluorescence, 48 h, PK04 Diversity Set, profiling panel (AID 1166); conditions: RPMI8226 myeloma viability, higher = more signal;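 note: cells grown under basal conditions without added stimulus; test concentration not given here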
# [16] = JC-1 mitochondrial signal, unstimulated HepG2 cells – cell-based, JC-1 fluorescence, 24 h, 100 nL compound, profiling panel (AID 1167); conditions: HepG2 mitochondrial potential, higher = more signal; note: test concentration not given here
# [17] = JC-1 mitochondrial signal, unstimulated adipocytes – cell-based, JC-1 fluorescence, 3T3-L1 adipocytes, 24 h, 100 nL compound, profiling panel (AID 1168); conditions: JC-1 mitochondrial fluorescence, higher = more signal, called active from +8 up or from −8 down; note: test concentration not given here
# [18] = JC-1 mitochondrial signal, unstimulated myeloma cells – cell-based, JC-1 fluorescence, RPMI8226, 24 h, 100 nL compound, profiling panel (AID 1169); conditions: JC-1 mitochondrial potential fluorescence, higher = more signal; note: test concentration not given here
# [19] = JC-1 mitochondrial signal, unstimulated MM1S myeloma – cell-based, JC-1 fluorescence, 24 h, 100 nL compound, profiling panel (AID 1170); conditions: MM1S mitochondrial potential, higher = more signal; note: test concentration not given here
# [20] = resazurin metabolic signal in A549 cells – cell-based, resazurin fluorescence, 24 h, PK04 Diversity Set, profiling panel (AID 1171); conditions: A549 viability, higher = more signal, called active from +8 up or from −8 down; note: test concentration not given here
# Sequence of NADPH oxidase 5 (Homo sapiens) (Q96PH1 whole entry, looked up): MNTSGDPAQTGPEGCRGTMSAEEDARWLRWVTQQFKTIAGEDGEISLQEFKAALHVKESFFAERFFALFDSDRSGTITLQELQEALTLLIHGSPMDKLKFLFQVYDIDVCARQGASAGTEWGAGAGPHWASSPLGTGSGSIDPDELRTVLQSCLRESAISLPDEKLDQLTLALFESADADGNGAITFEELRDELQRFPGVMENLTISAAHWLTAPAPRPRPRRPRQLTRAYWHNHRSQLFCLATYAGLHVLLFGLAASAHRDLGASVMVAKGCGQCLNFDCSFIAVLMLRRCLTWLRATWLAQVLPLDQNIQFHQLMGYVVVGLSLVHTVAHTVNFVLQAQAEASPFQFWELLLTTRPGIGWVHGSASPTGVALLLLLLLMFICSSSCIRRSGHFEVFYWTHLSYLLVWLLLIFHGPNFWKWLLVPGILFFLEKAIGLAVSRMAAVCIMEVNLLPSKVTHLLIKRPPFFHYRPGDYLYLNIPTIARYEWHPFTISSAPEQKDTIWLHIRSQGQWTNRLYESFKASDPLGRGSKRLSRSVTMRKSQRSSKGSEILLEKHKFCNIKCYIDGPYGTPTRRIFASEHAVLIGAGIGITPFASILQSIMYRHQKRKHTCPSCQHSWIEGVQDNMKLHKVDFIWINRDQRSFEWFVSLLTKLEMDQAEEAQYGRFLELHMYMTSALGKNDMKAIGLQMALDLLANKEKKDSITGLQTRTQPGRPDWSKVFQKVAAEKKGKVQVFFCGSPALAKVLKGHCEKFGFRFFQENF
# Sequence of NADPH oxidase 2 (Homo sapiens) (P04839 whole entry, looked up): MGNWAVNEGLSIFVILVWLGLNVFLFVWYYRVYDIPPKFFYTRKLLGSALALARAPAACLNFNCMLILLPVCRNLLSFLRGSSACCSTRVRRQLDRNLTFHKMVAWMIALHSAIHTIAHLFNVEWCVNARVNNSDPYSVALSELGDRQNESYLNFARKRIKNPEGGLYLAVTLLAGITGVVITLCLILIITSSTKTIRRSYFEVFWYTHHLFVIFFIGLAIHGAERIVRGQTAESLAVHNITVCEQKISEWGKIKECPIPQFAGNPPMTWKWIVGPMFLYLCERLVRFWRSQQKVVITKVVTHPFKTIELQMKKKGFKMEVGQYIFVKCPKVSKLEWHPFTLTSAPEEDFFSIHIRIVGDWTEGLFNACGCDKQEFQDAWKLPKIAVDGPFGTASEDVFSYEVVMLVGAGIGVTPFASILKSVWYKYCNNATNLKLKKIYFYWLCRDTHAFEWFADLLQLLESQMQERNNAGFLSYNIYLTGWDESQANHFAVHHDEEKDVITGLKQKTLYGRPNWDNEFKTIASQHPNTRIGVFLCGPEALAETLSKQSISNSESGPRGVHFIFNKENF
# Sequence of NADPH oxidase 4 (Homo sapiens) (Q9NPH5 whole entry, looked up): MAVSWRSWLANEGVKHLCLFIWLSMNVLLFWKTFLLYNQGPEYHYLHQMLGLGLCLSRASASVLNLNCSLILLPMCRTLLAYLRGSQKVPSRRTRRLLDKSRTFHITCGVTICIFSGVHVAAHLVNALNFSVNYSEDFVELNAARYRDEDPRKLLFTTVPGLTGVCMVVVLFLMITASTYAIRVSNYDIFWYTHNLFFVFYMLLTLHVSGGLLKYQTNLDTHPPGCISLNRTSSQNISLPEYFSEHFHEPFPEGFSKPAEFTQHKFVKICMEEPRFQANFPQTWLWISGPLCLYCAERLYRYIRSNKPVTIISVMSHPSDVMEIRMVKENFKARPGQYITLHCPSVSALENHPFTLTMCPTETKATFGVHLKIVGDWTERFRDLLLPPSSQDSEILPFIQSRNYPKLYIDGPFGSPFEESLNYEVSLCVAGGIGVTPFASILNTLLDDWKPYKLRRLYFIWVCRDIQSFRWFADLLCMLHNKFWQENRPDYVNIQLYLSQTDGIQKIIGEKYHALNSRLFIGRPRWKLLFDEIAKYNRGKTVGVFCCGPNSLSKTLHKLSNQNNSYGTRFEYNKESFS
SMILES,z-score [1],composite z-score [2],z-score [3],z-score [4],z-score [5],z-score [6],z-score [7],z-score [8],z-score [9],z-score [10],z-score [11],z-score [12],z-score [13],z-score [14],z-score [15],z-score [16],z-score [17],z-score [18],z-score [19],z-score [20]
CCOc1cc(C(O)C2C=CC3C(=O)N(c4ccccc4)C(=O)C3N2Nc2ccc(C(C)C)cc2)ccc1O (stereo not given),-1.97 (inactive),0.469,11.5 (active),1.8 (inactive),1.74 (inactive),1.42 (inactive),-0.729,-3.06 (inactive),-4.82 (inactive),-5.07,-0.65,-0.538,-0.159,-2.67,-1.16,-1.66,-0.457 (inactive),0.41,-0.19,-0.866 (inactive)
CCCCN1CC=CC23O[C@@H]4/C=C\CCCOC(=O)C4[C@H]2C(=O)N(CCCO)[C@@H]3C1=O (stereo not given in full),-0.0884 (inactive),0.0927,0.897 (inactive),0.611 (inactive),-0.746 (inactive),0.0888 (inactive),-0.207,1.59 (inactive),0.593 (inactive),2.02,-0.609,0.803,0.186,-0.614,-0.568,-0.795,1.19 (inactive),0.16,0.597,0.216 (inactive)
CC(C)=CCCC(C)=CC(O)C1C=CC2C(=O)N(c3ccccc3)C(=O)C2N1Nc1ccc(C(C)C)cc1 (stereo not given),-0.843 (inactive),0.201,0.934 (inactive),0.219 (inactive),0.391 (inactive),0.729 (inactive),-0.765,-1.11 (inactive),-1.15 (inactive),-1.34,-1.27,-0.276,-0.964,0.105,-0.589,-1.09,-0.696 (inactive),0.465,1.06,0.38 (inactive)
CCCCCCCCCCC(O)C1C=CC2C(=O)NC(=O)C2N1Nc1ccc(Cl)cc1Cl (stereo not given),-2.32 (inactive),0.335,4.61 (inactive),2.51 (inactive),-1.75 (inactive),1.78 (inactive),-0.428,0.684 (inactive),-1.86 (inactive),-0.838,-4.55,0.061,-3.5,-3.8,-4.21,-3.53,-0.354 (inactive),-0.931,-1.08,-1.52 (inactive)
C=CC[C@]12N=C(c3ccc(OCCCO)cc3)O[C@H]1c1ccccc1N(CCS(=O)(=O)c1ccccc1)C2=O,-0.913 (inactive),0.204,31.2 (active),28 (active),2.35 (inactive),7.99 (inactive),0.852,-2.24 (inactive),0.939 (inactive),-2.12,0.289,0.839,0.324,-1.68,-0.916,0.134,1.73 (inactive),-1.01,-1.25,-1.02 (inactive)
COCCOC(=O)N1C(=O)[C@@]2(c3cc(C#CC4(O)CCCCCC4)ccc31)[C@H](C(=O)Nc1nc3ccccc3s1)[C@H]1C(=O)O[C@H](c3ccccc3)[C@H](c3ccccc3)N1[C@@H]2c1ccc(OCCO)cc1,0.197 (inactive),0.411,2.97 (inactive),2.39 (inactive),1.73 (inactive),2.27 (inactive),0.481,0.566 (inactive),-0.595 (inactive),0.0214,-0.593,1.47,-0.15,-1.83,-2.56,-3.3,-0.438 (inactive),-0.635,-1.18,0.566 (inactive)
COC(=O)C(CC#Cc1ccc2c(c1)[C@]1(C(=O)N2)[C@H](c2ccccc2OCCO)N2[C@H](c3ccccc3)[C@H](c3ccccc3)OC(=O)[C@H]2[C@@H]1C(N)=O)C(=O)OC,0.793 (inactive),1.81,7.57 (inactive),2.02 (inactive),1.44 (inactive),1.2 (inactive),-0.0528,2.12 (inactive),0.696 (inactive),1.51,-0.387,0.395,-4.39,-3.38,-4.56,-2.46,3.28 (inactive),-1.18,-2.09,-1.01 (inactive)
CN(C)C(=O)[C@]1(Cc2ccccc2)N=C(c2ccc(OCCCO)cc2)O[C@@H]1c1ccccc1N=[N+]=[N-],0.554 (inactive),0.008,32.4 (active),34.9 (active),1.96 (inactive),4.27 (inactive),0.0986,-1.46 (inactive),-0.242 (inactive),-1.36,-0.279,-0.336,-0.987,-3.2,-4.26,1.43,2.9 (inactive),-1.18,-2.37,-1.75 (inactive)
OB1C=CCC(CCc2ccccc2)O1 (stereo not given),3.28 (inactive),-0.0651,-0.263 (inactive),-0.649 (inactive),-1.32 (inactive),-2.19 (inactive),0.946,-1.05 (inactive),0.69 (inactive),1.22,0.345,0.638,0.36,0.293,0.364,1.39,0.244 (inactive),-0.855,0.954,-1.01 (inactive)
C=CCNC(=O)[C@@H]1[C@H]2C(=O)O[C@H](c3ccccc3)[C@H](c3ccccc3)N2[C@H](c2ccc(OCCO)cc2)[C@@]12C(=O)N(C(=O)OCCOC)c1ccc(C#CCNC(N)=O)cc12,1.43 (inactive),0.284,4.2 (inactive),0.921 (inactive),1.47 (inactive),0.514 (inactive),0.472,0.827 (inactive),-0.213 (inactive),0.0624,-0.0901,0.488,0.219,0.911,-1.6,-0.734,0.648 (inactive),-0.888,0.679,-0.271 (inactive)
O=C1[C@H]2C=C(I)[C@H](C[C@@H]2OCCCCO)[C@@]12CO2,-0.989 (inactive),0.0437,1.01 (inactive),-0.171 (inactive),0.282 (inactive),-0.039 (inactive),0.764,-0.0538 (inactive),0.491 (inactive),-0.584,-0.292,-0.393,-0.66,-0.739,-0.954,-1.71,-0.431 (inactive),-1.13,-0.509,0.109 (inactive)
CC#CC(=O)Oc1ccc(Br)cc1C=CC(=O)OCC,-1.17 (inactive),0.0386,25.5 (active),7.06 (inactive),-0.189 (inactive),1.37 (inactive),-0.27,-1.86 (inactive),-2.68 (inactive),0.227,-2.1,-1.04,-2.88,-3.18,-4.08,-1.65,-0.315 (inactive),-0.583,-1.84,-0.685 (inactive)
CN(C)CCCCNC(=O)[C@@H]1C[C@@H]2C(=O)N[C@@H](CCCCN)C(=O)N2[C@@H]1c1ccc(O)cc1,0.928 (inactive),0.129,1.93 (inactive),1.43 (inactive),-0.079 (inactive),1.16 (inactive),0.297,1.42 (inactive),1.28 (inactive),0.81,0.48,-1.51,0.377,-0.388,0.473,-1.58,0.627 (inactive),-0.836,-1.29,0.0719 (inactive)
C=CC[C@]1(C(N)=O)N=C(c2ccc(OCCCO)cc2)O[C@H]1c1ccccc1,-0.0378 (inactive),-0.0057,6.38 (inactive),1.44 (inactive),0.99 (inactive),0.765 (inactive),-0.039,0.737 (inactive),0.676 (inactive),0.145,0.354,0.464,-0.717,-0.519,-0.111,-0.579,-1.09 (inactive),-0.414,0.13,-0.0187 (inactive)
COc1ccc(C(=O)Nc2cccc(CN3C(=O)[C@]4(O[C@H](CCn5cc(CCO)nn5)[C@@H]([Si](C)(C)c5ccc(OC)cc5)[C@@H]4C)c4ccccc43)c2)cc1,-0.856 (inactive),-0.0061,6.78 (inactive),2.29 (inactive),0.155 (inactive),1.7 (inactive),-0.815,-1.91 (inactive),-0.0331 (inactive),2.87,-3.46,-0.42,-4.63,-2.47,-4.35,-2.18,1.51 (inactive),-0.46,-2.05,-6 (inactive)
C=C(CCCC)/C(=C/C[C@@H](OC(C)=O)c1cccc(OCCO)c1)c1cnc2ccccc2c1,0.776 (inactive),0.201,23.6 (active),6.35 (inactive),2.48 (inactive),1.51 (inactive),0.237,-2.25 (inactive),-0.934 (inactive),-2.22,0.238,1.3,-0.0152,-1.47,-2.31,2.23,-2 (inactive),-0.423,-0.714,0.329 (inactive)
